# Measurements taken from PubChem BioAssay.
# Calls of active or inactive are those of the source.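 How the source made its calls, unless noted: active means NADPH fluorescence slope more negative than the mean of all samples by about 3 SD, 99.7% confidence; inactive means the rest.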
# What was measured:
# [1] = inhibitors of TNFa-induced NFkB p65 translocation, primary screen, imaging, HUVEC, MLSMR starter and 10KST1 sets (AID 438;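 active means inhibition above 20% together with a positive visual image hit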;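 further: compound added about 3h40 before a 20 min TNFalpha stimulation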;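 on inhibition: signal is the nuclear over cytoplasmic p65 intensity ratio per well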); conditions: HUVEC TNFa-induced p65 nuclear translocation; cell count: measured here: nuclei count (cytotoxicity indicator), at 2.08 µM; inhibition: at 2 µM, stronger effect = higher value, 0% TNFa-plus-vehicle, 100% no-TNFa wells
# [2] = inhibitors of mutant huntingtin aggregation, primary screen, imaging, exon1htt(103Q)mCFP cells, high-content imaging (AID 483;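 active means visual image review flags a hit and inhibition of aggregation exceeds 20%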;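 further: compound exposure lasted 3 days before fixation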;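 on nuclei count: percent of the per-plate median nuclei count of sample wells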); conditions: exon1htt(103Q)mCFP cell line, aggregate imaging, at 2 µM; inhibition of aggregation: stronger effect = higher value; nuclei count: measured here: cell count, toxicity
# [3] = inhibitors of E-selectin induction by TNFa, primary screen, imaging, HUVEC, immunofluorescence, MLSMR starter and 10KST1 sets (AID 487;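 active means visually confirmed hit in the image check and inhibition above 20%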;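 on inhibition: signal is fraction of cell area covered by stained E-selectin grains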;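 on nuclei count: 100% = median nuclei count of all wells on the same plate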); conditions: HUVEC TNFalpha-induced E-selectin immunofluorescence imaging, at 2 µM; inhibition: stronger effect = higher value; nuclei count: measured here: cell number, toxicity
# [4] = target: Voltage-gated potassium channel subunit beta-2 (Rattus norvegicus) (UniProt P62483); assay: KvBeta enzyme negative modulators, primary screen, biochemical, NADPH fluorescence (AID 622;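 active means fluorescence slope higher than the sample average by over 3 SD, cut at about -0.22 in these data, passing the limit was not always enough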;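 further: slope of raw intensity against log time taken from 70 to 1610 s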); conditions: recombinant KvBeta, 4-cyanobenzaldehyde reduction, at 10 µM, stronger effect = higher value
# [5] = target: Voltage-gated potassium channel subunit beta-2 (Rattus norvegicus) (UniProt P62483); assay: KvBeta positive modulators, primary screen, biochemical, NADPH fluorescence (AID 623); conditions: Recombinant KvBeta, NADPH fluorescence decrease slope, 10 min; at 10 µM; stronger effect = lower value;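 further: fluorescence intensity change per second fitted from 20 to 320 s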
# [6] = target: Alpha-2C adrenergic receptor (Homo sapiens) (UniProt P18825); assay: modulators of alpha2C/GIRK thallium flux, primary screen, cell-based, HEK293 alpha2C/GIRK1/2 (AID 624;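 active means fluorescence slope after compound addition differing from the mean of all screened samples at 99.7% confidence, in either direction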;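 further: slope of fluorescence ratio to pre-addition baseline per second over 15 to 24 s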); conditions: thallium flux BTC fluorescence, at 10 µM, actives lie on both sides
# [7] = inhibitors of Sendai virus-induced IRF3 signaling, primary screen, TLR/RLR signaling modifier project, cell-based, Sendai virus stimulus, luciferase, 10K MLSCN set (AID 602276;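 active means inhibition at or above 50% at 10 µM; inactive means inhibition below 50%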;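 further: firefly luciferase from ISG56 promoter only with Renilla not read in this screen; 0% = Sendai virus plus DMSO and 100% = medium plus DMSO without virus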); conditions: HEK293 RL24 IRF3 luciferase reporter, at 10 µM, stronger effect = higher value
# [8] = inhibitors of poly I:C-induced TLR3 signaling, primary screen, cell-based, poly I:C stimulus, luciferase, 10K MLSCN set (AID 602277;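 active means inhibition of the reporter signal at or above 50%; inactive means inhibition below 50%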); conditions: HEK293-TLR3 RL24 IRF3 luciferase reporter, at 10 µM, stronger effect = higher value
# [9] = DUSP6 inhibitors restoring Erk phosphorylation by chemical complementation, primary imaging in DUSP6-transfected HeLa (AID 609;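 active means compounds giving at least 50% inhibition in the cell-based MKP-3 phosphatase rescue imaging test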;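 on inhibition: phospho-Erk level distribution per well compared with pooled transfected vehicle control wells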); conditions: HeLa MKP-3 transfected, phospho-Erk imaging KS statistic, at 10 µM, cells stimulated with TPA for 15 min
# [10] = target: Dual specificity protein phosphatase 6 (Homo sapiens) (UniProt Q16828); assay: as above; conditions: HeLa MKP-3 transfected, phospho-Erk imaging KS statistic; at 10 µM; stronger effect = higher value; cells stimulated with TPA for 15 min
# [11] = target: Muscarinic acetylcholine receptor M4 (Homo sapiens) (UniProt P08173); assay: compounds altering M4/GIRK thallium flux, either direction, primary screen, M4 allosteric agonist project, cell-based, HEK293 M4/GIRK, BTC-AM (AID 625;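 active means fluorescence slope after compound addition differing from the mean of all tested samples at 99.7% confidence, mostly higher but some lower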;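 further: thallium influx through GIRK channels coupled to M4 in HEK293 cells with BTC-AM dye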); conditions: at 10 µM, actives lie on both sides
# [12] = inhibitors of larval lipid processing in zebrafish, primary screen, whole organism, PED6 fluorescence, gall bladder and intestine (AID 686;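 active means a full or partial loss of lipid-probe fluorescence in the fish gall bladder, intestine or both, judged by eye; inactive means no fluorescence loss, or compound toxic to the fish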;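 further: larvae 5 to 7 days old with five fish per well; signal comes from phospholipase A2 cleavage of quenched PED6 carried via bile; overnight exposure to compound and PED6 before scoring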); conditions: Zebrafish larvae PED6 lipid processing, fluorescence scoring; screened at 20 µM (by protocol)
# [13] = inhibitors of Chlamydomonas gravitaxis, primary screen, whole organism, Chlamydomonas reinhardtii, WT vs cilia-less mutant, absorbance, 96-well (AID 463189;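 active means inhibition at or above 50% relative to wild type and mutant plate controls; inactive means inhibition below 50%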;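 further: 0% = wild type cc124 cells in DMSO and 100% = ciliumless bld1 mutant cells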); conditions: OD600 absorbance, 2 days, at 10 µM, stronger effect = higher value
# [14] = measured here: cell density z-score
# [15] = measured here: nuclear c-Myc green intensity z-score
# [16] = measured here: nuclear pErk red intensity z-score, stronger effect = higher value
# Muscarinic acetylcholine receptor M4 (Homo sapiens), sequence (P08173 whole entry, looked up): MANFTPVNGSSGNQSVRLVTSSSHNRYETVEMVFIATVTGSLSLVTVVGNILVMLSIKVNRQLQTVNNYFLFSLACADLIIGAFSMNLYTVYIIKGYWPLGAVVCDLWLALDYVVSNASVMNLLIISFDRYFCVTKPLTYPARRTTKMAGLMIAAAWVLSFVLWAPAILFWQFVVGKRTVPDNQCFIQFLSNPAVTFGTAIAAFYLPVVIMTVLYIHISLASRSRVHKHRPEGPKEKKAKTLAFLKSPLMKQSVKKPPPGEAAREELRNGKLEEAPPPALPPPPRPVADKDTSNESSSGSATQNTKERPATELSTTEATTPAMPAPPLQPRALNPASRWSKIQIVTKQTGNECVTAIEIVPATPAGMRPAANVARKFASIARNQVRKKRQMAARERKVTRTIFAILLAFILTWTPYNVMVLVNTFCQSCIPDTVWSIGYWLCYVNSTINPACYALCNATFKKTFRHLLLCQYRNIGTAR
# Voltage-gated potassium channel subunit beta-2 (Rattus norvegicus), sequence (P62483 whole entry, looked up): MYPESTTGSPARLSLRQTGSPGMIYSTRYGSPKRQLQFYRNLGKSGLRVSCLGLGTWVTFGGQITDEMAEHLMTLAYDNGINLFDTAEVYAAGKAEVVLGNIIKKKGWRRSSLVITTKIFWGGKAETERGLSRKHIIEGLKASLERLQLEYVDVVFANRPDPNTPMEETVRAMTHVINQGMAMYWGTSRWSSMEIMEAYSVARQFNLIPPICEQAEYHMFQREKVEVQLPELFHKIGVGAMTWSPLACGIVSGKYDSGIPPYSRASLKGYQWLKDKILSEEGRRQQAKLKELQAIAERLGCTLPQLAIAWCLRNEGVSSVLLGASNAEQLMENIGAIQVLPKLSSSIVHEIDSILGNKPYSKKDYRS
# Dual specificity protein phosphatase 6 (Homo sapiens), sequence (Q16828 whole entry, looked up): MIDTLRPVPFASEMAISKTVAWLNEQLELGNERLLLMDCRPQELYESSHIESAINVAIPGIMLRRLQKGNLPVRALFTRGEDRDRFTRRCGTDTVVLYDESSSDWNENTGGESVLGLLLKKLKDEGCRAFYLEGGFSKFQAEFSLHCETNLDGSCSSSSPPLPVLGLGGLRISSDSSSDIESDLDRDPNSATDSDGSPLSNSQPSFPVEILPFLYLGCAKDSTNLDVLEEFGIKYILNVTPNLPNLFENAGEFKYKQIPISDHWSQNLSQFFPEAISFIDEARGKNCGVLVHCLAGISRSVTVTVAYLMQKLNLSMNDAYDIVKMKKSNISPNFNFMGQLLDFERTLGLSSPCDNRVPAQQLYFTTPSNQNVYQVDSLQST
# Alpha-2C adrenergic receptor (Homo sapiens), sequence (P18825 whole entry, looked up): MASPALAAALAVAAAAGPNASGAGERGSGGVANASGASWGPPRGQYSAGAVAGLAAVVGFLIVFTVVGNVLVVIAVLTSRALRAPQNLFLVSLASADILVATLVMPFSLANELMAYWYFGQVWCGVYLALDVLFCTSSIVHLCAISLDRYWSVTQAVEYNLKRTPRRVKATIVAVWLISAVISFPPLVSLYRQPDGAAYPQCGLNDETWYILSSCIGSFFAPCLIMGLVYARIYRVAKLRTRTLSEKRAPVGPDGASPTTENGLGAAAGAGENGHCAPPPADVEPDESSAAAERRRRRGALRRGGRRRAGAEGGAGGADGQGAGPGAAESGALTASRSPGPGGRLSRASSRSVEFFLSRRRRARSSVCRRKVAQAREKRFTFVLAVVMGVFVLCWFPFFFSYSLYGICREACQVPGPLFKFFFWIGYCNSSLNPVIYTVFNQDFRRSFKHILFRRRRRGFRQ
SMILES,cell count [1],inhibition [1],inhibition of aggregation [2],nuclei count [2] [%],inhibition [3],nuclei count [3] [%],fluorescence slope [4],NADPH fluorescence slope [5],slope [6],inhibition [7],inhibition [8],"z-score [9, 14]","z-score [9, 15]","z-score [9, 16]",inhibition [10],fluorescence slope [11],outcome [12],inhibition [13]
CCN(CC)Cc1csc(C(N)=O)c1,617,-1.2% (inactive),0.5% (inactive),102,-26% (inactive),83,-0.612 (inactive),-6.9e-06 (inactive),0.00652 (inactive),5.97% (inactive),23.4% (inactive),–,–,–,–,–,–,–
CCOC(=O)CNC(=O)CSc1nc(N)cc(N)n1,434,5.1% (inactive),-0.1% (inactive),106,-62.6% (inactive),108,-0.385 (inactive),2.9e-05 (inactive),0.00537 (inactive),1.91% (inactive),8.68% (inactive),–,–,–,–,–,–,–
O=C(CSc1nc2ccccc2s1)Nn1cnnc1,461,-6.2% (inactive),–,–,–,166,-0.439 (inactive),-7.8e-05 (inactive),–,–,–,-0.815,-1.79,0.477,6.04% (inactive),0.00557 (inactive),inactive,17.1% (inactive)
CC1/C(=N/O)C(CN(C)C)C2CC1C2(C)C (stereo not drawn),347,-2.5% (inactive),7.8% (inactive),30.1,13.2% (inactive),101,-0.592 (inactive),1.8e-05 (inactive),0.0062 (inactive),3% (inactive),11.5% (inactive),–,–,–,–,–,–,–
O=C(COC(=O)C12CC3CC(CC(C3)C1)C2)NCc1ccco1,661,3.4% (inactive),-6.5% (inactive),109,-28.3% (inactive),113,-0.561 (inactive),7.7e-06 (inactive),0.00593 (inactive),11.1% (inactive),31.8% (inactive),–,–,–,–,–,–,–
COc1cc2c(cc1NC(=O)COC(=O)Cn1cnc3ccccc31)oc1ccccc12,403,7.7% (inactive),-10.9% (inactive),86.8,-2.1% (inactive),110,-0.533 (inactive),-2.6e-05 (inactive),0.00618 (inactive),20.9% (inactive),9.12% (inactive),–,–,–,–,–,–,–
COc1ccc(-c2nnc(SCC(=O)Nc3sc4c(c3C#N)CCC4)n2CC2CCCO2)cc1 (stereo not drawn),846,4.6% (inactive),13.5% (inactive),103,-171% (inactive),131,-0.591 (inactive),-5.3e-05 (inactive),0.00872 (inactive),7.87% (inactive),15.5% (inactive),–,–,–,–,–,–,–
OCCNCCCCOc1ccccc1F,765,-1.5% (inactive),-2.5% (inactive),91.8,33.1% (inactive),91.1,-0.387 (inactive),1.2e-05 (inactive),0.00574 (inactive),-4.78% (inactive),2.08% (inactive),–,–,–,–,–,–,–
CCc1nnc(NC(=O)CSc2nnc(-c3cc4ccccc4cc3O)n2CC)s1,674,-7.8% (inactive),1.7% (inactive),109,-52.3% (inactive),125,-0.511 (inactive),2.5e-06 (inactive),0.00587 (inactive),7.37% (inactive),11.2% (inactive),–,–,–,–,–,–,–
CCCn1cc(C(CC(=O)O)C(=O)O)c2ccccc21 (stereo not drawn),319,0.2% (inactive),11% (inactive),97.5,-112% (inactive),126,-0.399 (inactive),-3.1e-05 (inactive),0.00576 (inactive),13.9% (inactive),17.2% (inactive),–,–,–,–,–,–,–
COc1cccc(C(=O)Nc2cc(C)c3c(=O)oc4ccccc4c3n2)c1,526,0.3% (inactive),9.3% (inactive),93.9,-0.1% (inactive),92.8,-0.429 (inactive),-3.7e-05 (inactive),0.00602 (inactive),10.3% (inactive),22.2% (inactive),–,–,–,–,–,–,–
Cc1ccc(N2CCN(c3ccc(C)cc3)C(CC(=O)O)C2=O)cc1 (stereo not drawn),549,-4.7% (inactive),3.3% (inactive),92.3,12.6% (inactive),108,-0.499 (inactive),1.5e-05 (inactive),0.00583 (inactive),5.38% (inactive),4.47% (inactive),–,–,–,–,–,–,–
COCCCn1c(SCC(=O)Nc2cccc(C)n2)nnc1-c1ccco1,601,-10.2% (inactive),21.7% (inactive),85.3,73.4% (inactive),64.2,-0.612 (inactive),-2.9e-05 (inactive),0.00331 (inactive),18.6% (inactive),16.6% (inactive),–,–,–,–,–,–,–
Cn1cccc1Cc1nnc(SCC(=O)Nc2ccc(F)cc2)n1-c1ccc(F)cc1,843,1.4% (inactive),-2.2% (inactive),95.4,-45.2% (inactive),116,-0.592 (inactive),-1.8e-05 (inactive),0.00531 (inactive),10.5% (inactive),27.7% (inactive),–,–,–,–,–,–,–
CCOC(=O)C(NC(=O)c1ccc(OC)cc1)(N1CCOCC1)C(F)(F)F (stereo not drawn),551,-0.5% (inactive),-14.5% (inactive),108,29.4% (inactive),88.9,-0.59 (inactive),-4.2e-05 (inactive),0.00726 (inactive),-14.4% (inactive),-22.3% (inactive),–,–,–,–,–,–,–
C=CCOc1ccc(C2/C(=C(\O)c3ccc(F)cc3)C(=O)C(=O)N2CCCN(C)C)cc1 (stereo not drawn),672,-13.7% (inactive),–,–,-142% (inactive),172,-0.451 (inactive),-4.3e-05 (inactive),–,–,–,1.58,1.06,-0.378,4.25% (inactive),0.00492 (inactive),inactive,14.7% (inactive)
Cc1onc(-c2c(Cl)cccc2Cl)c1C(=O)NCC1CCCO1 (stereo not drawn),394,6.8% (inactive),15.4% (inactive),87.4,-10.7% (inactive),113,-0.519 (inactive),1.7e-05 (inactive),0.00578 (inactive),-10.3% (inactive),10.7% (inactive),–,–,–,–,–,–,–
Cc1ccc2cc3cc(C(=O)N4CC(C)CC(C)C4)oc3nc2c1 (stereo not drawn),654,-3.9% (inactive),14.3% (inactive),86.4,-77% (inactive),110,-0.597 (inactive),7.7e-06 (inactive),0.00635 (inactive),2.56% (inactive),-64.4% (inactive),–,–,–,–,–,–,–
Cc1ccc(N2CCN(S(=O)(=O)N(C)C)CC2)c(C)c1,393,-2.4% (inactive),23.9% (inactive),75.5,-55.1% (inactive),107,-0.559 (inactive),-3.5e-06 (inactive),0.00671 (inactive),2.52% (inactive),4.97% (inactive),–,–,–,–,–,–,–
COc1ccc(C(=O)Nc2ccccc2C(=O)NCCN2CCOCC2)cc1,462,-2.2% (inactive),-3.2% (inactive),98.2,-23.5% (inactive),103,-0.429 (inactive),-1.1e-05 (inactive),0.00486 (inactive),-23.4% (inactive),-25.1% (inactive),–,–,–,–,–,–,–
Cc1cc(C)nc(SCC(=O)Nc2ncc3c(n2)CCCC3=O)n1,188,-8.6% (inactive),10.1% (inactive),98.6,-9.1% (inactive),85.2,-0.622 (inactive),-1.1e-05 (inactive),0.00766 (inactive),6.63% (inactive),11.4% (inactive),–,–,–,–,–,–,–
Cc1cccn2c(=O)c(/C=C(\C#N)S(=O)(=O)c3ccccc3)c(N3CCN(C)CC3)nc12,468,-9.2% (inactive),–,–,–,183,-0.457 (inactive),-6e-05 (inactive),–,–,–,-0.688,-1.21,-0.646,7.7% (inactive),0.00316 (inactive),inactive,1.87% (inactive)
CCOC(=O)N1CCN(C(=O)CCc2ccc(S(=O)(=O)NCCc3ccccc3)cc2)CC1,735,-1.6% (inactive),4.3% (inactive),102,-24.7% (inactive),123,-0.413 (inactive),-9.6e-06 (inactive),0.00346 (inactive),2.18% (inactive),5.38% (inactive),–,–,–,–,–,–,–
CCOC(=O)C1=C(C)NC(=O)NC1c1ccc(OCCO)c(OC)c1 (stereo not drawn),634,-12.8% (inactive),-2.9% (inactive),102,30.3% (inactive),89.2,-0.468 (inactive),-4.3e-05 (inactive),0.00652 (inactive),-1.76% (inactive),25.5% (inactive),–,–,–,–,–,–,–
O=C1CC(c2ccc(F)c(Br)c2)C2=C(CCCC2=O)N1 (stereo not drawn),334,-6.7% (inactive),-9.9% (inactive),113,-63% (inactive),108,-0.327 (inactive),4e-06 (inactive),0.00275 (inactive),-0.311% (inactive),26.9% (inactive),–,–,–,–,–,–,–
Cc1nnc(SCc2nc3ccccc3s2)n1-c1ccccc1,394,-1% (inactive),-14.1% (inactive),83.9,-324% (inactive),153,-0.317 (inactive),7.5e-06 (inactive),0.005 (inactive),13.8% (inactive),-17.5% (inactive),–,–,–,–,–,–,–
O=C(NCCCn1ccnc1)c1cnn2c1NC(c1ccccc1)CC2C(F)(F)F (stereo not drawn),616,-4.9% (inactive),-5.5% (inactive),98.3,6.6% (inactive),93,-0.389 (inactive),3.1e-05 (inactive),0.00374 (inactive),-0.0558% (inactive),15.6% (inactive),–,–,–,–,–,–,–
Cc1ccc(NC(=O)c2cc(N3CCOCC3)nc3ccccc23)cc1,674,-10.2% (inactive),–,–,–,174,-0.393 (inactive),-2.7e-05 (inactive),–,–,–,0.315,1.28,0.543,-16.8% (inactive),0.00495 (inactive),inactive,19% (inactive)
